38 molecules from PubChem BioAssay AID1210 (NMMLSC, 2008) can be followed below.

Activity calls are given as the source filed them.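 Rule for the calls: active = blocks over 70% of labeled estradiol binding at 10 µM, or over a set limit at 100 nM; inactive = the rest.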

Sequence of Estrogen receptor beta (Homo sapiens) (Q92731 whole entry, looked up): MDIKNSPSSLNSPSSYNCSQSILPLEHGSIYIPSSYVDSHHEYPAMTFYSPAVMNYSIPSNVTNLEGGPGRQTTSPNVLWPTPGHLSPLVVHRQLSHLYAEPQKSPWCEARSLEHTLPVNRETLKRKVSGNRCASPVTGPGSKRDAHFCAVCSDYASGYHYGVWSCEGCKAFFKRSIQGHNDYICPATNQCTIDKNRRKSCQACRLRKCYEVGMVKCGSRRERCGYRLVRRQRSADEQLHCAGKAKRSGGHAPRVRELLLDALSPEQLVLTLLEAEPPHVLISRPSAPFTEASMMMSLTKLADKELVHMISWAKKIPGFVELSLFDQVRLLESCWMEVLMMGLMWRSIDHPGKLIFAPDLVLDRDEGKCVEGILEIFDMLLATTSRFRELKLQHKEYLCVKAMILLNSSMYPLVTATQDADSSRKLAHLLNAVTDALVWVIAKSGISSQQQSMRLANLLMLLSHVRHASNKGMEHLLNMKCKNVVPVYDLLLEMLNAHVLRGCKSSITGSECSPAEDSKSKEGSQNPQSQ

The experiment has as its target Estrogen receptor beta (Homo sapiens) (UniProt Q92731). As to the kind of experiment: ERbeta ligand binders by competition, primary screen, cell-based, Cos7 ERbeta-GFP, flow cytometry (AID 1210).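 Note: 0% = DMSO vehicle wells and 100% = complete loss of labeled estradiol signal.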 Conditions: fluorescent estrogen binding, at 10 µM, hits give high values. On the technique in general: A flow cytometer gives signals particle by particle.
What is called inhibition is the percentage by which the read-out fell short of the control. In the case of `Cc1noc(C)c1CSCC(=O)OCC(=O)Nc1sccc1C#N`, the inhibition is 5% (inactive). In the case of `O=c1oc2cc(O)ccc2c2c1CCCC2` it was 12% (inactive). As for `COc1cc([N+](=O)[O-])cc2c1N[C@@H](c1ccc(C(=O)O)cc1)[C@H]1CC=C[C@@H]21`, the figure is 42% (inactive); as for `O=C(NC1CC1)c1ccc2c(c1)C1C3CCC(C3)C1C(c1ccccc1)N2` (stereo not drawn), 0% (inactive). In the case of `Nc1ccc2nc(-c3ccc(N)c(Cl)c3)[nH]c2c1` it was 64% (inactive); in that of `CCOC(=O)c1c(N)sc2c1CC(C)(C)NC2(C)C`, 22% (inactive). Consider `Nc1ccc(-c2nc3ccc([N+](=O)[O-])cc3[nH]2)cc1`, for which the inhibition is 61% (inactive). As for `Fc1ccc2c(c1)C1C=CCC1C(c1cc3c(cc1Br)OCO3)N2` (stereo not drawn), the figure is 0% (inactive); as for `CC(C)CN(Cc1c(O)ccc2c3c(c(=O)oc12)CCC3)CC(C)C`, 17% (inactive); as for `c1coc(C2Nc3ccccc3C3OCCC23)c1` (stereo not drawn), 0% (inactive). As for `Cc1ccc2c(c1C)NC(C(=O)O)C1CC=CC21` (stereo not drawn), the figure is 3% (inactive); as for `Cc1ccc(-n2cc3c(c(C#N)c2=N)CC(C)(C)CC3=O)cc1`, 22% (inactive). As for `Cc1nc2ccccc2n1-c1cc(C(C)(C)C)c(O)c(C(C)(C)C)c1`, the figure is 16% (inactive); as for `CCOc1cc2c(c([N+](=O)[O-])c1)NC(c1ccc(Br)cc1)C1CC=CC21` (stereo not drawn), 7% (inactive); as for `O=C(NCc1ccco1)c1cc2cc3ccc(Cl)cc3nc2o1`, 14% (inactive).

Turning to `O=C1CC(c2ccc3c(c2)OCO3)c2ccc3ccccc3c2N1` (stereo not drawn), the inhibition was 19% (inactive). Regarding `COc1ccc(NS(=O)(=O)c2ccc3c(c2)[C@H]2C=CC[C@H]2[C@@H](c2ccc(C(=O)O)cc2)N3)cc1`, the inhibition was 88% (active). Regarding `O=c1oc2c(CN3CCCC3)c(O)ccc2c2c1CCC2`, the inhibition is 22% (inactive). In the case of `Cc1ccc(-n2nnnc2SCC(=O)Nc2cccc(NC(=O)c3ccco3)c2)cc1C` it was 56% (inactive). Regarding `O=C(N/N=C/c1cccc(Oc2ccc([N+](=O)[O-])cc2[N+](=O)[O-])c1)c1cncc(Br)c1`, the inhibition was 46% (inactive). In the case of `Cc1sc2ncnc(NCc3ccco3)c2c1C` it was 39% (inactive). In the case of `COc1ccc2c(c1)c1c3n2CCNC3CCC1` (stereo not drawn) it was 18% (inactive); in that of `COc1ccc(NS(=O)(=O)c2ccc3c(c2)[C@H]2C=CC[C@H]2[C@@H](c2cccc(OC)c2OC)N3)cc1`, 1% (inactive). On to `CC1=CC(C)C2(CO)COC(c3ccccc3O)C1C2C` (stereo not drawn), for which the inhibition was 66% (inactive).

With `COc1cc2c(cc1OC)CC(C)(C)N(Cc1ccco1)C2`, the inhibition is 15% (inactive).

For `CCCCOc1cc(OCCCC)c2c3c(c(=O)oc2c1)CCCC3`, the inhibition was 27% (inactive). As for `C=C1c2ccc(OC)cc2NC(=O)N1c1ccccc1`, the figure is 15% (inactive); as for `CC(=O)Nc1ccc2[nH]c(C)cc(=O)c2c1`, 64% (inactive); as for `CCCc1cc(=O)oc2c(C)c(OC3CCCCC3=O)ccc12` (stereo not drawn), 19% (inactive). Take `Cc1nc2cc(-c3ccsc3-n3c(C)ccc3C)[nH]n2c(=O)c1Cl`: the inhibition was 47% (inactive). Turning to `O=C(O)c1ccc([N+](=O)[O-])c2c1NC(c1ccccc1)C1CC=CC21` (stereo not drawn), the inhibition is 62% (inactive).

As to `CCOc1ccc(NS(=O)(=O)c2ccc3c(c2)[C@H]2C=CC[C@H]2[C@@H](c2ccc([N+](=O)[O-])cc2)N3)cc1`, the inhibition was 1% (inactive). In the case of `Cc1ccc2c(c1)C1C=CCC1C(C(=O)O)N2` (stereo not drawn) it was 0% (inactive); in that of `CCCCCCc1cc2c3c(c(=O)oc2cc1OCC(=O)O)CCCC3`, 7% (inactive).

With `COc1cc2c(c([N+](=O)[O-])c1)NC(c1ccc(Br)cc1)C1CC=CC21` (stereo not drawn), the inhibition is 8% (inactive). As for `COc1ccc(-n2cc3c(c(C#N)c2=N)CC(C)(C)CC3=O)cc1`, the figure is 18% (inactive); as for `CCCc1c(C(=O)OCC)[nH]c2c1C(=O)CC(c1ccccc1)C2` (stereo not drawn), 39% (inactive); as for `O=C1CC(c2ccncc2)c2cc3c(cc2N1)OCCO3` (stereo not drawn), 14% (inactive).
